Results filed as inconclusive are left out. Active and inactive are the calls of the source. Unless noted, calls follow the shape of the dose curve; as a rule, active = well fitted curve in the direction sought with a large enough effect; inconclusive = small, poorly fitted or top-dose-only effect, or another doubt; inactive = no such curve, though single readings can be large; an effect the other way counts as inactive or inconclusive.

A short description of experiment [1]: NCATS anti-infectives library activity on HEK293 viability as a counter-qHTS vs the C. elegans viability qHTS (AID 1745854).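 Also: HEK293 cells exposed to compounds for 24 hr before the viability read.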 The gist of the method: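 Cytotoxicity in human HEK293 cells is measured by ATP-dependent CellTiter-Glo luminescence following a 24 hr incubation with titrated library compounds at 37C. Top final concentration is 41.7 uM.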
A general note: Quantitative high-throughput screening tests each substance at several concentrations.

Experiment [2] is described as follows: NCATS anti-infectives library activity on the primary C. elegans qHTS viability assay (AID 1745855; calls by dose curve). The gist of the method:
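Viability is taken from GFP fluorescence of PE254-GFP-FLuc C. elegans imaged by laser cytometry over 7 days. Ten L1 worms per well grow at 21 °C on TOP10 E. coli capsules with titrated compound; levamisole marks toxicity.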

In experiment [3] the target is Metallo-beta-lactamase type 2 (Klebsiella pneumoniae) (UniProt C7C422). Briefly: qHTS to identify inhibitors of the New Delhi Metallo-beta-lactamase (NDM): assay validation screen against the NCATS LOPAC Collection (AID 1794843).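 Also: nitrocefin turnover by NDM-1 measured as 485 nm absorbance at plateau; series mostly up to about 38 µM.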 The gist of the method:
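NDM-1 at 2 nM final in 50 mM HEPES pH 7.0 with 1 uM ZnSO4 and 0.01% Tween20 was preincubated with library compounds in DMSO. Nitrocefin (50 uM stock) was then added, and absorbance at 485 nm was read at the kinetic plateau.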

The target of experiment [4] is Glutathione peroxidase 1 (Homo sapiens) (UniProt P07203). The experiment can be described thus: Primary qHTS Assay for Inhibitors of Recombinant Selenoprotein Glutathione Peroxidase 1 (GPX1) (AID 1845191). Also: nearly all actives have a fitted effect of over 65% in size. The gist of the method:
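10 nM GPX1 + cpd, 30 min RT; start w/ 1 mM GSH, 0.5 mM cumene hydroperoxide, 0.5 mM NADPH, 100 nM GR, 0.01% BSA; buffer 50 mM Tris-HCl pH 7.5, 2 mM EDTA, 150 mM NaCl; Fl 340/450, 0 & 15 min.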

Experiment [5] has as its target Phospholipid hydroperoxide glutathione peroxidase GPX4 (Homo sapiens) (UniProt P36969). Briefly: Primary qHTS Assay for Inhibitors of Recombinant Selenoprotein Glutathione Peroxidase 4 (GPX4) (AID 1845192). Also: nearly all actives have a fitted effect of over 65% in size. The gist of the method: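 NADPH consumption, followed by fluorescence at 340/450 nm between 0 and 15 min, reports GPX4 activity via coupled glutathione reductase (100 nM). Enzyme 200 nM was pre-exposed to compound 30 min; 0.5 mM cumene hydroperoxide and 1 mM GSH served as substrates.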

Experiment [6] is described as follows: Quantitative High-Throughput drug screen in 47 multiple myeloma cell lines against the NCATS MIPE library collection: EJM_DSMZ cell viability assay (AID 1918926; also: nearly all actives have a fitted effect of over 30% in size). In a few lines: (§1)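 CellTiter-Glo luminescence (ATP) after 48 h compound exposure, 37C/5% CO2; 500 cells/well; MIPE 4.0 approved/investigational drugs pinned in; DMSO = 100%, media only = 0% viability.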

Experiment [7] is described as follows: Quantitative High-Throughput drug screen in 47 multiple myeloma cell lines against the NCATS MIPE library collection: AMO1_DSMZ cell viability assay (AID 1918927; also: nearly all actives have a fitted effect of over 30% in size; also: potency is read from the fitted curve at half-maximal effect). The gist of the method: as §1
Experiment [8] can be described thus: Quantitative High-Throughput drug screen in 47 multiple myeloma cell lines against the NCATS MIPE library collection: ARP1_JJKsccF8 cell viability assay (AID 1918928; also: nearly all actives have a fitted effect of over 40% in size; also: potency is read from the fitted curve at half-maximal effect). In a few lines:
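Myeloma cells, 500 per well, were exposed to MIPE 4.0 drugs by pin transfer for 48 h at 37 °C, 5% CO2. Viability was read as ATP luminescence with CellTiter-Glo, normalised to DMSO-only (100%) and medium-only (0%) wells.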

Experiment [9] can be described thus: Quantitative High-Throughput drug screen in 47 multiple myeloma cell lines against the NCATS MIPE library collection: ARD_JJKsccE7 cell viability assay (AID 1918929; also: potency is read from the fitted curve at half-maximal effect). In a few lines:
as §1

Experiment [10] in a line: Quantitative High-Throughput drug screen in 47 multiple myeloma cell lines against the NCATS MIPE library collection: FR4_PLB cell viability assay (AID 1918924; also: nearly all actives have a fitted effect of over 35% in size; also: potency is read from the fitted curve at half-maximal effect). In a few lines:
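Primary qHTS used for cherry-picking: cells at 500/well, library compounds for 48 h (37C, 5% CO2), luminescent ATP assay.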

Experiment [11] in a line: Quantitative High-Throughput drug screen in 47 multiple myeloma cell lines against the NCATS MIPE library collection: Delta47_JCRB cell viability assay (AID 1918925; also: nearly all actives have a fitted effect of over 45% in size). The gist of the method:
as §1

Chain of Glutathione peroxidase 1 (Homo sapiens) (P07203 whole entry, looked up): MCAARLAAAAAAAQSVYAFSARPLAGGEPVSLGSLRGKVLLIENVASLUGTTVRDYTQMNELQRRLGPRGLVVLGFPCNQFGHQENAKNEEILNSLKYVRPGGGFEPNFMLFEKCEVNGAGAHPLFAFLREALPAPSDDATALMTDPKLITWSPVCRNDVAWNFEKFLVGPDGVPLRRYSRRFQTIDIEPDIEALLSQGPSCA
Chain of Phospholipid hydroperoxide glutathione peroxidase GPX4 (Homo sapiens) (P36969 whole entry, looked up): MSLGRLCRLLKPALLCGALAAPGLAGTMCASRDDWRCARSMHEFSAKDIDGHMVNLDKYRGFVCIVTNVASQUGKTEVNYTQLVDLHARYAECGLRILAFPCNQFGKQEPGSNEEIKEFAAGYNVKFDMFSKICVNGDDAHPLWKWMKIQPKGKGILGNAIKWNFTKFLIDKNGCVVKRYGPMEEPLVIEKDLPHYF
Chain of Metallo-beta-lactamase type 2 (Klebsiella pneumoniae) (C7C422 whole entry, looked up): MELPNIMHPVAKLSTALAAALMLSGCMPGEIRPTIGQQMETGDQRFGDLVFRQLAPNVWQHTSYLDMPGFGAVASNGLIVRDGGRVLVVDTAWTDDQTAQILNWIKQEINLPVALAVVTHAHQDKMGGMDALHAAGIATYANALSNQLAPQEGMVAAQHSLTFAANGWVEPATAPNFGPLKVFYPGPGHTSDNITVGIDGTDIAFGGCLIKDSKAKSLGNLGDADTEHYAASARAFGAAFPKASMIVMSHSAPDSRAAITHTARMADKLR

On to `O=C(CCCN1CCC(O)(c2ccc(Cl)cc2)CC1)c1ccc(F)cc1`, for which the Potency entry in experiment [1], in experiment [2], in experiment [4], in experiment [5] and in experiment [6] was “inactive” each time. Moreover, the outcome in experiment [3] was inactive. In addition, the values for the Potency in experiment [7], in experiment [8] and in experiment [9] were 20.9 µM (active), 23.5 µM (active) and 16.6 µM (active), respectively.
`COc1nc(C)nc(Cl)c1NC1=NCCN1`: the compound was called inactive in [3]. Moreover, the Potency entry in experiment [4], in [5], in experiment [10], in experiment [7], in experiment [8] and in [9] was “inactive” in each case.
As for `CN(C)c1nc(N(C)C)nc(N(C)C)n1`, the compound was called inactive in experiment [3]. Moreover, the Potency result in experiment [4], in experiment [5], in [6], in experiment [7] and in [9] was “inactive” in each case.
For the compound `Clc1ccc2nsnc2c1NC1=NCCN1`, the outcome in experiment [3] was inactive. Moreover, the Potency result in experiment [4], in [5] and in experiment [6] was “inactive” in each case.
Take `CCc1cccc2c3c([nH]c12)C(CC)(CC(=O)O)OCC3` (configuration not stated): the compound was classed as inactive in experiment [3]. Further, the Potency entry in experiment [4], in experiment [5], in experiment [11], in experiment [6], in [7] and in [8] was “inactive” each time. Besides, the Potency entry in experiment [9] is “inactive”.
With `Cc1cc(C(C)(C)C)cc(C)c1CC1=NCCN1`, the call in experiment [3] was inactive. Moreover, the Potency entry in [4], in experiment [5], in [6], in [7], in experiment [8] and in experiment [9] was “inactive” throughout.
In the case of `CS(=O)(=O)Nc1ccc([N+](=O)[O-])cc1Oc1ccccc1`, the result in experiment [3] was inactive. The Potency entry in experiment [4], in experiment [5], in experiment [6] and in experiment [7] was “inactive” throughout. Further, the Potency in [8] is 11.8 µM (active).
For the compound `CN(C)CCC=C1c2ccccc2C=Cc2ccccc21`, in experiment [3], the call was inactive. The Potency result in experiment [4], in experiment [5], in [6] and in experiment [9] was “inactive” each time. Further, the Potency in experiment [7] was 0.0235 µM (active).
In the case of `COc1ccccc1N1CCN(CC(O)COc2cccc3ccccc23)CC1` (configuration not stated), in experiment [3], the outcome was inactive. Further, the Potency entry in [4], in experiment [5], in experiment [11], in experiment [6] and in experiment [7] was “inactive” throughout. In addition, the Potency in [8] was 9.35 µM (active).
Take `CN(Cc1cnc2nc(N)nc(N)c2n1)c1ccc(C(=O)N[C@@H](CCC(=O)O)C(=O)O)cc1`: in experiment [3], the compound was classed as inactive. Also, the Potency entry in experiment [4] and in [5] was “inactive” in each case. Further, the Potency in experiment [10] was 37.2 µM (active); in experiment [7], 0.0166 µM (active); in experiment [8], 0.0332 µM (active).
For the compound `Cn1ccc2cc3c(cc21)CCN3C(=O)Nc1cccnc1`, the result in experiment [3] was inactive. Besides, the Potency result in experiment [4], in [5], in [6] and in experiment [8] was “inactive” throughout. In addition, in experiment [7], the Potency was 23.5 µM (active).
In the case of `O=C1N(c2ccccc2)c2ccccc2C1(Cc1ccncc1)Cc1ccncc1`, the outcome in [3] was inactive. Besides, the Potency entry in experiment [4], in experiment [5], in experiment [11], in experiment [7] and in experiment [8] was “inactive” throughout.
As for `CN(CCOc1ccc(NS(C)(=O)=O)cc1)CCc1ccc(NS(C)(=O)=O)cc1`, in experiment [3], the outcome was inactive. Further, the Potency entry in [4], in experiment [5], in experiment [10], in experiment [11], in experiment [6] and in [7] was “inactive” in each case. For the same compound, the Potency entry in [8] and in experiment [9] was “inactive” in each case.

(Values after PubChem BioAssay (NCATS).)
